In PubChem BioAssay (NCI) one finds growth inhibition data, which are given here for ten compounds.

The structures appear in SMILES notation. This is part of a sample that, as a whole, favours compounds with a hit. Of some 79,000 tested, about 15% had one in any assay. Unmarked numbers belong to inactive results. Calls of active or inactive are those of the source. No stated cut-off is given here; in the data, active means growth inhibition above about 70%; inactive means the rest.

Test [1] can be described thus: NCI Yeast Anticancer Drug Screen. Data for the rad50 strain (AID 155).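 Further: 0% = growth of vehicle-only cultures of the same strain.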 To be noted: S. cerevisiae rad50 strain growth inhibition, active compounds read high. An outline of the steps:
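DNA repair mutant yeast, compound exposure, growth read-out; inhibition is taken relative to vehicle.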

Test [2] is described as follows: NCI Yeast Anticancer Drug Screen. Data for the mec2-1 strain (AID 157). To be noted: S. cerevisiae mec2-1 strain, active compounds read high. In short, it runs like this: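 Test agents were screened against the mec2-1 yeast strain, with defined DNA repair or cell cycle alteration. Growth was scored as inhibition against vehicle-only controls.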
Test [3] is described as follows: NCI Yeast Anticancer Drug Screen. Data for the sgs1 mgt1 strain (AID 161).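 Further: 0% = growth of cultures given vehicle only.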 Particulars: S. cerevisiae sgs1 mgt1 strain, active compounds read high. An outline of the steps: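 Inhibition of yeast growth, normalised to vehicle-treated controls, is reported for a strain bearing genetic alterations in DNA damage repair.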
A short description of test [4]: NCI Yeast Anticancer Drug Screen. Data for the cln2 rad14 strain (AID 165).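 Further: 0% = growth equal to vehicle treated cultures.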 To be noted: S. cerevisiae cln2 rad14 strain, active compounds read high. In short, it runs like this:
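Growth of compound-exposed yeast (cln2 rad14 genotype) measured and expressed as inhibition relative to vehicle.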

A short description of test [5]: NCI Yeast Anticancer Drug Screen. Data for the bub3 strain (AID 167). Particulars: S. cerevisiae bub3 mutant strain, active compounds read high. An outline of the steps:
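In this screen, a yeast mutant lacking normal mitotic checkpoint function is challenged with compound. Relative growth versus vehicle gives the inhibition value.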

Test [6] is described as follows: NCI Yeast Anticancer Drug Screen. Data for the mlh1 rad18 strain (AID 175). Particulars: S. cerevisiae mlh1 rad18 strain growth inhibition, active compounds read high. In short, it runs like this:
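In this whole-cell yeast screen, a strain with altered DNA damage repair is challenged with compound, and its growth is measured against matched vehicle-treated controls.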

Setting [7] is: at 5.0 µM (retest, dose inferred, filed as 0.5).
Setting [8] is: at 50.0 µM (retest, dose inferred, filed as 5.0).

As for `C=C(C)COc1ccccc1C(OCC)OCC`, the growth inhibition in test [1] (setting [7]) was 1%; in test [1] (setting [8]), 21%; in test [1] (at 50.0 µM), 49.9%; in test [2] (setting [7]), 7%; in test [2] (setting [8]), 19%; in test [2] (at 50.0 µM), 14.9%. The growth inhibition in test [3] (setting [7]) was 3%; in test [3] (setting [8]), 28%; in test [3] (at 50.0 µM), 29.1%; in test [4] (setting [7]), -1%; in test [4] (setting [8]) it was 27%; in test [4] (at 50.0 µM), 13.7%. The growth inhibition was 0% in test [5] (setting [7]); 20% in test [5] (setting [8]); 31.6% in test [5] (at 50.0 µM); 0% in test [6] (setting [7]); 39% in test [6] (setting [8]); 78.5% (active) in test [6] (at 50.0 µM).

As to `CN1C(=O)CCCCCCCCCCSc2ccccc21`, the growth inhibition in test [1] (setting [7]) is 7%; in test [1] (setting [8]), 97% (active); in test [1] (at 50.0 µM) it was 99% (active); in test [2] (setting [7]), 8%; in test [2] (setting [8]), 99% (active); in test [2] (at 50.0 µM), 99% (active). The growth inhibition in test [3] (setting [7]) was 4%; in test [3] (setting [8]), 97% (active); in test [3] (at 50.0 µM), 99.2% (active); in test [4] (setting [7]), 7%; in test [4] (setting [8]), 99% (active); in test [4] (at 50.0 µM), 96.7% (active). The growth inhibition in test [5] (setting [7]) is 16%; in test [5] (setting [8]), 98% (active); in test [5] (at 50.0 µM) it was 98.3% (active); in test [6] (setting [7]) it was 6%; in test [6] (setting [8]) it was 98% (active); in test [6] (at 50.0 µM) it was 98.8% (active).

In the case of `Cc1c2ccccc2c(C)c2c1cc(F)c1ccccc12`, the growth inhibition in test [1] (setting [7]) is 32%; in test [1] (setting [8]), 88% (active); in test [1] (at 50.0 µM), 96.1% (active); in test [2] (setting [7]), 43%; in test [2] (setting [8]) it was 92% (active); in test [2] (at 50.0 µM), 97.3% (active). Also, the growth inhibition in test [3] (setting [7]) is 46%; in test [3] (setting [8]) it was 94% (active); in test [3] (at 50.0 µM), 96.4% (active); in test [4] (setting [7]), 34%; in test [4] (setting [8]) it was 91% (active); in test [4] (at 50.0 µM), 94.5% (active). For the same compound, the growth inhibition in test [5] (setting [7]) is 21%; in test [5] (setting [8]), 90% (active); in test [5] (at 50.0 µM), 94.8% (active); in test [6] (setting [7]), 55%; in test [6] (setting [8]) it was 89% (active); in test [6] (at 50.0 µM), 93.8% (active).

On to `CCOC(=O)N1CCN(CCCCCCOc2c(Cl)cc(Cl)cc2Cl)CC1`, for which the growth inhibition in test [1] (setting [7]) is 45%; in test [1] (setting [8]), 98% (active); in test [1] (at 50.0 µM) it was 98.7% (active); in test [2] (setting [7]) it was 41%; in test [2] (setting [8]) it was 99% (active); in test [2] (at 50.0 µM), 96.1% (active). Further, the growth inhibition was 71% (active) in test [3] (setting [7]); 99% (active) in test [3] (setting [8]); 92% (active) in test [3] (at 50.0 µM); 58% in test [4] (setting [7]); 98% (active) in test [4] (setting [8]); 98.4% (active) in test [4] (at 50.0 µM). The growth inhibition is 64% in test [5] (setting [7]); 98% (active) in test [5] (setting [8]); 97.2% (active) in test [5] (at 50.0 µM); 49% in test [6] (setting [7]); 99% (active) in test [6] (setting [8]); 98.2% (active) in test [6] (at 50.0 µM).

As for `CCOC(=O)C[n+]1c(C)sc2ccccc21`, the growth inhibition in test [1] (setting [7]) is -4%; in test [1] (setting [8]) it was 23%; in test [1] (at 50.0 µM), 78.4% (active); in test [2] (setting [7]), -3%; in test [2] (setting [8]), 28%; in test [2] (at 50.0 µM), 40.1%. Also, the growth inhibition is 0% in test [3] (setting [7]); 54% in test [3] (setting [8]); 37.6% in test [3] (at 50.0 µM); -7% in test [4] (setting [7]); 18% in test [4] (setting [8]); 17.6% in test [4] (at 50.0 µM). Moreover, the growth inhibition was -6% in test [5] (setting [7]); 15% in test [5] (setting [8]); 39.6% in test [5] (at 50.0 µM); -3% in test [6] (setting [7]); 43% in test [6] (setting [8]); 19.2% in test [6] (at 50.0 µM).

Regarding `O=C(OCc1ccccc1CN1CCOCC1)c1ccc(Br)cc1`, the growth inhibition in test [1] (setting [7]) is -30%; in test [1] (setting [8]), 29%; in test [1] (at 50.0 µM), 77.3% (active); in test [2] (setting [7]), -2%; in test [2] (setting [8]), -2%; in test [2] (at 50.0 µM), 74.5% (active). In addition, the growth inhibition in test [3] (setting [7]) is -2%; in test [3] (setting [8]) it was 77% (active); in test [3] (at 50.0 µM), 93.7% (active); in test [4] (setting [7]), -1%; in test [4] (setting [8]), -7%; in test [4] (at 50.0 µM), 51.9%. For the same compound, the growth inhibition is 2% in test [5] (setting [7]); 41% in test [5] (setting [8]); 92.1% (active) in test [5] (at 50.0 µM); 4% in test [6] (setting [7]); 36% in test [6] (setting [8]); 76.1% (active) in test [6] (at 50.0 µM).

On to `Clc1ccc2nc3ccccc3nc2c1`, for which the growth inhibition was -31% in test [1] (setting [7]); 96% (active) in test [1] (setting [8]); 94.7% (active) in test [1] (at 50.0 µM); 26% in test [2] (setting [7]); 67% in test [2] (setting [8]); 86.8% (active) in test [2] (at 50.0 µM). Besides, the growth inhibition in test [3] (setting [7]) was -5%; in test [3] (setting [8]), 81% (active); in test [3] (at 50.0 µM) it was 79.6% (active); in test [4] (setting [7]), -9%; in test [4] (setting [8]) it was 79% (active); in test [4] (at 50.0 µM) it was 80.7% (active). Further, the growth inhibition was 21% in test [5] (setting [7]); 78% (active) in test [5] (setting [8]); 92.3% (active) in test [5] (at 50.0 µM); -4% in test [6] (setting [7]); 94% (active) in test [6] (setting [8]); 93.8% (active) in test [6] (at 50.0 µM).

As for `O=S(=O)(SCc1ccccc1)C(c1ccccc1)c1ccccc1`, the growth inhibition in test [1] (setting [7]) was 10%; in test [1] (setting [8]) it was 6%; in test [1] (at 50.0 µM), 89.7% (active); in test [2] (setting [7]), 13%; in test [2] (setting [8]) it was 6%; in test [2] (at 50.0 µM), 98.6% (active). Further, the growth inhibition in test [3] (setting [7]) is 13%; in test [3] (setting [8]), 31%; in test [3] (at 50.0 µM), 98% (active); in test [4] (setting [7]), 5%; in test [4] (setting [8]) it was -17%; in test [4] (at 50.0 µM), 95.5% (active). In addition, the growth inhibition was 13% in test [5] (setting [7]); 39% in test [5] (setting [8]); 99.1% (active) in test [5] (at 50.0 µM); 20% in test [6] (setting [7]); 18% in test [6] (setting [8]); 98% (active) in test [6] (at 50.0 µM).

With `O=C(CCCN1CCC2(CC1)CC(c1ccccc1)OC2=O)c1ccc(F)cc1` (stereo not given), the growth inhibition in test [1] (setting [7]) was 48%; in test [1] (setting [8]), 76% (active); in test [1] (at 50.0 µM) it was 86.3% (active); in test [2] (setting [7]) it was 33%; in test [2] (setting [8]) it was 65%; in test [2] (at 50.0 µM), 87.9% (active). For the same compound, the growth inhibition in test [3] (setting [7]) was 44%; in test [3] (setting [8]), 87% (active); in test [3] (at 50.0 µM) it was 94.7% (active); in test [4] (setting [7]), 41%; in test [4] (setting [8]) it was 84% (active); in test [4] (at 50.0 µM) it was 89.8% (active). Moreover, the growth inhibition in test [5] (setting [7]) was 39%; in test [5] (setting [8]), 90% (active); in test [5] (at 50.0 µM), 95.2% (active); in test [6] (setting [7]) it was 34%; in test [6] (setting [8]) it was 63%; in test [6] (at 50.0 µM), 95.9% (active).

Turning to `CCCCCCCSCc1nc2ccccc2c(C)[n+]1[O-]`, the growth inhibition in test [1] (setting [7]) was 2%; in test [1] (setting [8]), 99% (active); in test [1] (at 50.0 µM), 96.7% (active); in test [2] (setting [7]) it was 3%; in test [2] (setting [8]), 98% (active); in test [2] (at 50.0 µM) it was 95.8% (active). Also, the growth inhibition in test [3] (setting [7]) is 0%; in test [3] (setting [8]), 98% (active); in test [3] (at 50.0 µM), 95.8% (active); in test [4] (setting [7]), -3%; in test [4] (setting [8]), 98% (active); in test [4] (at 50.0 µM), 94.8% (active). In addition, the growth inhibition is -2% in test [5] (setting [7]); 99% (active) in test [5] (setting [8]); 98% (active) in test [5] (at 50.0 µM); 3% in test [6] (setting [7]); 98% (active) in test [6] (setting [8]); 97.5% (active) in test [6] (at 50.0 µM).
